# The entries come from a sample that favours hits as a whole.
# RECQ1 inh – RECQ1 (human) helicase inhibition | P46063 | RECQ1 DNA unwinding, red fluorescence kinetic read | Potency, µM (series often up to 57.3 µM), without a hit: top-dose activity, negative = inhibition, most hits filed as inhibitors | hit rate 0.54% among 240,000 | AID 2549;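 further: plate controls were vehicle for no effect and no enzyme for full effect; nearly all actives have a fitted effect of over 30% in size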
#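 50 nM RECQ1T1 preincubated 15 min with compound in Tris pH 8.0 buffer with MgCl2, DTT, Tween-20 and 2.5 ug/ml poly(dI-dC); started with 200 nM TAMRA/BHQ-2 forked duplex and 2 mM ATP. Unwinding read as fluorescence (525/598 nm), two reads 2 h apart.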
# PKM2 act – activators of human pyruvate kinase M2; Potency, µM (doses to about 57.5 µM), inactives show top-dose activation, usual class: activators; P14618; purified PKM2, Kinase-Glo ATP luminescence, activation; response scale: 0% is enzyme alone, no compound; hit rate 0.34% among 260,000; further: nearly all actives have a fitted effect of over 55% in size
#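 Kinase-Glo luminescence reports ATP generated from ADP (0.1 mM) and PEP (0.5 mM) by purified hPK-M2 after 1 h at room temperature, pH 7.2 imidazole buffer; intermediate enzyme activity allows detecting inhibitors and activators.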
# JMJD2E inh – JMJD2E (human) inhibition | B2RXH2 | JMJD2E catalytic domain, FDH-coupled NADH fluorescence (FDH is formaldehyde dehydrogenase) | Potency, µM (doses to about 57.1 µM), without a hit: top-dose activity change, negative = inhibition, most hits filed as inhibitors | hit rate 1.6% among 230,000 | AID 2147; active means well fitted inhibition curve with a large enough effect, not every such curve was filed as active; inconclusive means small, poorly fitted or top-dose-only effect, or another doubt; inactive means no such curve, though single readings can be large or run the other way;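 further: 0% = wells with enzyme and -100% = buffer wells without enzyme; nearly all actives have a fitted effect of over 50% in size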
# BLM helicase inh – inhibitors of human Bloom syndrome helicase BLM | P54132 | recombinant BLM DNA unwinding, fluorescence dequenching | Potency, µM (top dose mostly 56.1 µM), for the others: at the top dose activity change, negative = inhibition, usual class: inhibitors | hit rate 0.2% among 350,000 | AID 2528;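 further: plate controls were vehicle for no effect and no enzyme for full effect; nearly all actives have a fitted effect of over 35% in size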
# Target sequence (P54132 whole entry, looked up): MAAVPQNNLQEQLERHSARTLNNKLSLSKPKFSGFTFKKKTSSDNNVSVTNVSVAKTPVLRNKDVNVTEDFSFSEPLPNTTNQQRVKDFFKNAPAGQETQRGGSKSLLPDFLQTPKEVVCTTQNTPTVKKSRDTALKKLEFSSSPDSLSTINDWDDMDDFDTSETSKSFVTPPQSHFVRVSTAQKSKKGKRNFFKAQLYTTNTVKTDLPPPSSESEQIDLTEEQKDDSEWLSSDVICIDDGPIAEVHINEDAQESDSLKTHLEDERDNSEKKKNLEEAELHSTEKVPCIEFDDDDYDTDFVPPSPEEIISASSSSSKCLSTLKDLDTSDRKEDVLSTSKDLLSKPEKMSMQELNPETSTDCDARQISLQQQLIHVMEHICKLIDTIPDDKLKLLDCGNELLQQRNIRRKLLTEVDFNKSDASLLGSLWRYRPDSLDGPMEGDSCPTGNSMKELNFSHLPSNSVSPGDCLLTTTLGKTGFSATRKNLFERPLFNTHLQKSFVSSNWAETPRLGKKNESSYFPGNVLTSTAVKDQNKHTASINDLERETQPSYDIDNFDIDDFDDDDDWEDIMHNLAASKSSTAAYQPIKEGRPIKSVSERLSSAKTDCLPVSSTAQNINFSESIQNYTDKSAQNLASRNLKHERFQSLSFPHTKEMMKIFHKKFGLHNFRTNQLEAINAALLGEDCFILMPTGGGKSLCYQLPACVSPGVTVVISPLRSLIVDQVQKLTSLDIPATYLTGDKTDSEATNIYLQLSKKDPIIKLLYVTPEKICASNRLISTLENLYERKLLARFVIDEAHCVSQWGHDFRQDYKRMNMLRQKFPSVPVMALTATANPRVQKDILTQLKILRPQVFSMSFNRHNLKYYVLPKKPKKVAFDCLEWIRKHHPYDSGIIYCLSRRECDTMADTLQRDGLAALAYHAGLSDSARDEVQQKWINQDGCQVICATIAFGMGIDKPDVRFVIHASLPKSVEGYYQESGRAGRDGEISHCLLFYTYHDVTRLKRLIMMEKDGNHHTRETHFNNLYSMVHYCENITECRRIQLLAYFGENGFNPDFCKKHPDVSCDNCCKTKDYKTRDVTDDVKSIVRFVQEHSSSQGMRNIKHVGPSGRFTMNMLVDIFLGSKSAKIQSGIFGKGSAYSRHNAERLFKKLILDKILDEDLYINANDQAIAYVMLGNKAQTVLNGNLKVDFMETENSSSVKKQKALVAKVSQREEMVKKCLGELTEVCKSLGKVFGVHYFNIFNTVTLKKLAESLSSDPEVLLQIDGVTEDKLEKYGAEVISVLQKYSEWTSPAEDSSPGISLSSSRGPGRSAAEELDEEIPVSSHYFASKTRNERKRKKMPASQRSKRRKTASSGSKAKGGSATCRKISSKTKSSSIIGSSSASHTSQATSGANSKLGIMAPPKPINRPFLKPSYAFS
# APEX1 inh – APE1 (human) endonuclease inhibition. P27695. recombinant APE1, TAMRA/BHQ-2 abasic DNA cleavage fluorescence. Potency, µM (titrated, usually from 65.8 µM), for inactives: at the highest dose activity change, negative = inhibition, usual class: inhibitors. hit rate 0.35% among 350,000. AID 2517;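 further: plate controls were vehicle for no effect and reference inhibitor for full effect; nearly all actives have a fitted effect of over 55% in size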
#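 APE1 at 0.75 nM final was preincubated with compound 15 min at room temperature, then 50 nM double-stranded THF abasic-site substrate (5'-TAMRA/3'-BHQ-2) was added. Fluorescence (ex 525/em 598 nm) was read kinetically; third-minus-first read gave activity.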
# An asterisk follows results filed as active; i = inactive; u = inconclusive; x = no result given; [ ] = remark or other dose. Unless noted, the call rests on the fitted dose curve; in most records, active means well fitted curve in the direction sought with a large enough effect; inconclusive means small, poorly fitted or top-dose-only effect, or another doubt; inactive means no such curve, though single readings can be large; an effect the other way counts as inactive or inconclusive. Unless noted, on the % scale 0 is the no-effect control and ±100 the full control effect; potency means the concentration at half of the fitted maximal effect.
SMILES,RECQ1 inh,PKM2 act,JMJD2E inh,BLM helicase inh,APEX1 inh
Cc1[nH]c2ccccc2c1CN1CCC(Cc2ccccc2)CC1,-4%,-14%,25µM*,-2%,-11%
C=CCc1cccc(C2C(C)CCC3C(=O)N4C(Cc5c([nH]c6ccccc56)C4c4cc(OC)c(OC)c(OC)c4)C(=O)N32)c1 (stereo not drawn),i[11.5 µM],x,x,-4%[12.4 µM],3%[12.4 µM]
CNCC(=O)NC(CCCN=C(N)N)C(=O)NC(C(=O)NC(Cc1ccc(O)cc1)C(=O)NC(C(=O)NC(Cc1cnc[nH]1)C(=O)N1CCCC1C(=O)NC(C)C(=O)O)C(C)C)C(C)C (stereo not drawn),x,x,x,-5%,x
N#Cc1c(N)sc(=S)c2c1CCCCC2,u,10%,22µM*,-30%,u
O=C(Oc1cccc(/C=N/Nc2nc(Nc3ccccc3)nc(N3CCOCC3)n2)c1)c1ccco1,22µM*,-1%,2%,-7%,7%
CCOC(=O)N/N=C/c1ccc(N(CC)CC)cc1O,i,10%,28µM*,-1%,-3%
OC[C@H]1NC[C@H](O)[C@@H](O)[C@@H]1O,11%,x,x,4%,22%
O=[N+]([O-])c1ccc2c(c1)ncn2-c1ccccc1,-19%,-6%,-9%,-4%,-6%
CCc1ccc(NC(=O)N2CC(C)Oc3ccc(C)cc32)cc1 (stereo not drawn),x,x,x,-7%,x
Cc1ccc2c(c1)cc(CN(Cc1ccco1)C(=O)N1CCOCC1)c1nnnn12,-7%,-2%,6%,2%,1%
Cc1cc(C)n2c(=S)[nH]nc2n1,-2%,-62%,7.1µM*,0%,8%
COc1cccc(/C=N/NC(=O)C(=O)N2CCCCCC2)c1O,x,-3%,x,1%,5%
O=[N+]([O-])c1ccccc1S(=O)(=O)N1CCN(S(=O)(=O)c2ccc3c(c2)OCCO3)CC1,x,x,x,x,15%
CCCC/C(O)=N\S(=O)(=O)c1ccc(N=NN(C)C)cc1,i,-14%,8.9µM*,-12%,14%
CCC(C(=O)Nc1ccc(C(=O)OC)cc1)n1nc(-c2ccc(C)cc2)c2c(c1=O)CCCC2 (stereo not drawn),x,x,x,-2%,x
C=CCn1c(SCC(N)=O)nc2scc(-c3ccc(C)o3)c2c1=O,-4%,32µM*,-12%,-5%,2%
Cc1ccc(S(=O)(=O)NCCNc2ccc([N+](=O)[O-])cc2C(F)(F)F)cc1,i,u,-5%,-5%,6%
CCCC(=O)OCCNc1cc(SCc2ccco2)c2nonc2c1[N+](=O)[O-],3%,u,-1%,13µM*,6%
CC(C)(C)c1ccc(O)c(N=Cc2cc(Br)ccc2O)c1,15%,u,28µM*,-13%,4%
COc1cc(C=O)c([N+](=O)[O-])cc1OC,i,2%,262%,0%,u
CC(=O)N=Cc1c(C)c(C#N)c(=O)n(C)c1O,7%,-1%,u,-5%,-4%
OC[C@@H]1OC(O)[C@H](O)[C@H](O)[C@H]1O (stereo partly drawn),-3%,x,x,-10%,0%
O=C(Cn1cc(C(F)(F)F)ccc1=O)N/N=C/c1ccc(F)cc1,-3%,9%,-7%,-1%,-3%
Oc1ccc2ccccc2c1C1Nc2cccc3cccc(c23)N1,i,2%,28µM*,-13%,-4%
CC(=O)c1c(O)cccc1O,-13%,x,x,3%,2%
SMILES,RECQ1 inh,PKM2 act,JMJD2E inh,BLM helicase inh,APEX1 inh
O=C(O)c1ccc(CSc2n[nH]c(-c3ccco3)n2)cc1,-7%,-10%,-10%,-4%,40µM*
O=c1oc2cc(S(=O)(=O)NCCCO)ccc2c2ccc(S(=O)(=O)NCCCO)cc12,-3%,14µM*,-24%,2%,-1%
COc1cc2c(cc1OC)C(=O)N(C)CC2,2%,1%,4%,-9%,-4%
O=C(CSc1nc2c(c(=O)[nH]1)CN(Cc1ccc(F)cc1)CC2)Nc1ccc(F)cc1,-1%,16µM*,u,1%,2%
CCOC(=O)C1CCN(c2nc(-c3ccc(Br)cc3)cs2)CC1,x,x,x,x,56%
CCc1cc(=O)oc2cc(OCc3nn[nH]n3)ccc12,-4%,1%,20µM*,-5%,8%
O=C(CCCCCNC(=O)c1ccccc1Br)N=Nc1c(O)[nH]c2ccccc12,i,-3%,-7%,-4%,25µM*
Cc1ccc(S(=O)(=O)N2CCCCC2)cc1NC(=O)Cn1cnnn1,i,14µM*,6%,0%,-2%
N#CC1=C(N)SC(N)=C(C#N)C1c1ccc(C(F)(F)F)cc1,i,-12%,13µM*,-10%,13%
Cc1cc(C(=O)N/N=C/c2cccc([N+](=O)[O-])c2O)n[nH]1,-2%,-3%,13µM*,3%,-1%
O=C(CC(Sc1ccc(Br)cc1)C(=O)O)c1ccc(Br)cc1 (stereo not drawn),x,x,x,-5%,17%
O=S(=O)(c1ccc2c(c1)OCCO2)N1CCC(n2cnc3cc(F)ccc32)CC1,1%,7.1µM*,u,0%,-7%
c1ccc2c(c1)ccc1nnc(SCc3ccc4c(c3)OCCO4)n12,-30%,22µM*,u,0%,11%
O=S(=O)(c1ccc2c(c1)OCCO2)N1CCC(n2nnc3cc(F)ccc32)CC1,0%,8.9µM*,-3%,-2%,2%
N=C(N)c1ccc(Cl)cc1,-3%,1%,9%,1%,-1%
CC(C)(C)NS(=O)(=O)c1cccc(-c2nnc(SCc3ccc(C(=O)O)cc3)n2-c2ccccc2)c1,x,x,x,x,50%
Cc1ccc(C)c(N2CCN(C(=O)c3cc(S(=O)(=O)N4CCCC4)c[nH]3)CC2)c1,x,x,x,3%,x
COc1cc(C(CCN2CCCC2)c2c(OC)cc(OC)c3c2OC(=O)CC3c2ccc(N(C)C)cc2)cc(OC)c1OC (stereo not drawn),-6%,x,x,-6%,-3%
COC(=O)CN1C(=O)[C@@H]2[C@H](C1=O)[C@@H]1CC(C(=O)OC)=C[C@@H](C(=O)OC)C3C1=C(C(=O)C31CCCCC1)[C@@H]2C (stereo partly drawn),i,x,x,-11%,-7%
O=C(N/N=C/c1sc2ccccc2c1O)c1ccccc1,-17%,-13%,22µM*,-2%,3%
CC(Oc1ccccc1F)C(=O)N1CCC(c2nc3ccccc3o2)CC1 (stereo not drawn),x,x,x,-4%,x
COc1ccccc1N1CCN(Cc2cc(Br)c(O)c3ncccc23)CC1,-16%,-11%,25µM*,-3%,-1%
Cc1c(F)cccc1NS(=O)(=O)c1ccc2c(c1)n(C)c(=O)c(=O)n2C,x,0.71µM*,x,2%,38%
CCOC(=O)CSc1n[nH]c(-c2ccco2)n1,-3%,0%,5%,-1%,1%
OCC1(CO)COC(C(Cl)(Cl)Cl)OC1,x,x,x,-1%,x
CCn1c2ccccc2c2cc(CN3CCN(Cc4cc(OC)ccc4O)CC3)ccc21,-5%,-12%,18µM*,-4%,-4%

# Screening data: PubChem, National Center for Advancing Translational Sciences (NCATS)
